The target of assay [1] is Thyrotropin-releasing hormone receptor (Homo sapiens) (UniProt P34981). Description: qHTS for Small Molecule Agonists and Allosteric Enhancers of Human TRH Receptor: Validation Screen for Agonists (AID 493127;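 active = calcium activation more than 3 SD above the typical response in the agonist read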;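 also: intracellular calcium rise by fluo-8 fluorescence before TRH EC20 addition; 0% is about no effect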). As to conditions: TRH receptor agonist cell assay; at 2 µM; stronger effect = higher value. The method in brief:
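Compounds are added by online pintool to dye-loaded TRHR cells while fluorescence is recorded every second. A rise in calcium signal during the agonist read marks activation; a later 10 nM TRH addition (EC20) serves the separate enhancer mode.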
In general terms: qHTS replaces the single test concentration by a dilution series.

A short description of assay [2]: qHTS for Inhibitors of Cell Surface uPA Generation: Validation Assay (AID 493164).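 Also: RAW 264.7 macrophage cells exposed to compound for 18 h; 0% is about no effect.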 As to conditions: mouse cells, plasminogen activation; series mostly up to 38.3 µM. The method in brief: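 ATP-Lite luminescence read-out: ATP remains high when uPA activity-dependent LF translocation into the cytoplasm is blocked. RAW 264.7 cells, 18 h compound exposure at 37 C; 7-point titration, 2.45 nM to 38.3 uM final.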

For assay [3], the target named is Galactokinase (Homo sapiens) (UniProt P51570). Description: qHTS Validation Assay for Inhibitors of Human Galactokinase (GALK) (AID 493189). Also: 0% is about no effect. As to conditions: purified human GALK enzyme activity, qHTS 7-point titration; series mostly up to 57.5 µM. Put shortly:
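Enzyme activity is inferred from ATP consumption: human GALK phosphorylates galactose (100 uM) using 35 uM ATP for 1 h at room temperature, and luciferase-based Kinase-Glo Plus reports unconsumed ATP.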

The nature of assay [4]: Validation screen for small molecules that induce DNA re-replication in SW480 colon adenocarcinoma cells (AID 504364). Also: potency is read from the fitted curve at half-maximal effect. The conditions noted are these: DNA re-replication phenotype (high-content imaging); series mostly up to 46.1 µM. Put shortly: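 Image-based qHTS: compounds were incubated with SW480 cells for 48 hr, nuclei stained with Hoechst, and per-nucleus fluorescence intensity scanned to flag cells with excess DNA content.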

The target in assay [5] is Peptidyl-prolyl cis-trans isomerase NIMA-interacting 1 (Homo sapiens) (UniProt Q13526). Description: qHTS Validation Assay to Find Inhibitors of Pin1 (AID 504536; active = well fitted inhibition curve with a large enough effect in the polarisation, with a control signal flat, not every such curve was filed as active; the % refers to the polarisation;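 also: 0% = full Pin1 enzyme wells and -100% = no-enzyme wells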). The conditions noted are these: Pin1 fluorescence polarization peptide binding assay; series mostly up to 57.5 µM. The method in brief:
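Fluorescence polarization competition: compounds (titration) displace HiFluor-488-labeled Pin1-1b peptide from Pin1 (0.3 uM final) in pH 7.5 HEPES buffer with DTT, 10 min at room temperature; %Activity normalized to no-enzyme wells, curves fitted.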

Assay [6] has as its target Phosphoglycerate kinase, glycosomal (Trypanosoma brucei brucei) (UniProt P07378). Description: qHTS Validation Assay to Find Inhibitors of Phosphoglycerate Kinase (AID 504547).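 Also: control wells lack PGK and mark full inhibition.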 The conditions noted are these: enzymatic PGK inhibition, coupled luminescence read-out; series mostly up to 57.5 µM. The method in brief: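 In TEA buffer (100mM, pH 7.6) containing 5mM MgCl2 and 0.01% Tween-20, the GAPDH-coupled PGK reaction proceeded for 60 minutes at room temperature before a single luminescence reading using Kinase-Glo Plus.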

The target in assay [7] is phosphoglycerate mutase (Leishmania major) (UniProt Q4Q090). Description: qHTS Validation Assay to Find Inhibitors of Phosphoglycerate Mutase (AID 504548).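 Also: end-point luminescence from Kinase-GloPlus after the PGAM reaction; % is scaled to controls: 0 for no effect and ±100 for the full control effect.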 As to conditions: biochemical enzyme activity; series mostly up to 57.5 µM. Put shortly: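 Inhibition of L. major PGAM was assessed by Kinase-GloPlus luminescence following a 45-minute room-temperature reaction with enzyme at 1.25nM final.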
phosphoglycerate mutase (Leishmania major), sequence (Q4Q090 1-553): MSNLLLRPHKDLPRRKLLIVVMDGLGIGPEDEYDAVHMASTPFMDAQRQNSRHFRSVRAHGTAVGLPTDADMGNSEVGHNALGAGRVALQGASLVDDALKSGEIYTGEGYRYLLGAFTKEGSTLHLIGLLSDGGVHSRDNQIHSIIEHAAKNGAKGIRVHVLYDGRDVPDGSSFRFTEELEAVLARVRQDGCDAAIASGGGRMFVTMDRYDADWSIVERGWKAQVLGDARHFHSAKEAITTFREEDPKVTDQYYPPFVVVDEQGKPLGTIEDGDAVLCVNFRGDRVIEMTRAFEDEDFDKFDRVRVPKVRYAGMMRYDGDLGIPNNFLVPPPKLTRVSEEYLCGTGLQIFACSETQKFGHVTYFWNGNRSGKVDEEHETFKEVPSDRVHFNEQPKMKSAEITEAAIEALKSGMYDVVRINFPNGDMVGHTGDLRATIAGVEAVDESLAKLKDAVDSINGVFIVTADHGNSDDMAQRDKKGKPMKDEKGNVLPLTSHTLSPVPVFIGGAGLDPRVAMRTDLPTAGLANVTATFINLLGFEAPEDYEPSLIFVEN

Assay [8] can be described thus: Inducers of the Endoplasmic Reticulum Stress Response (ERSR) in human glioma: Validation (AID 504836). Also: 0% is about no effect. As to conditions: human glioma cells, ER stress response reporter; series mostly up to 38.3 µM. Put shortly:
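Stably transfected U87-MG human glioma cells carrying a GRP78-based luminescent sensor were seeded at 1000 cells/well, pin-dosed with compounds and incubated 16 h. Luciferase reagent was then added, and end-point luminescence was read after 10 min at room temperature.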

Assay [9] addresses Ubiquitin carboxyl-terminal hydrolase 1 (Homo sapiens) (UniProt O94782). Description: Inhibitors of USP1/UAF1: Pilot qHTS (AID 504865).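 Also: rhodamine fluorescence freed from ubiquitin-rhodamine substrate followed over time; top concentration of the series differs between compounds; % is scaled to controls: 0 for no effect and ±100 for the full control effect; nearly all actives have a fitted effect of over 35% in size.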 As to conditions: purified USP1/UAF1, Ub-rhodamine cleavage fluorescence; series mostly up to 114 µM. Put shortly: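 Enzyme-free wells gave the negative control, while test wells held 1nM USP1/UAF1 preincubated with compound for 15 min at room temperature. Ub-Rho at 150nM final started the reaction, and fluorescence at 480/540 nm was recorded kinetically.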

Assay [10] in a line: qHTS for Inhibitors of ATXN expression: Validation of Cytotoxic Assay (AID 588349). Also: % is scaled to controls: 0 for no effect and ±100 for the full control effect. The conditions noted are these: cytotoxicity counter-screen for ATXN expression inhibitors, cell viability; series mostly up to 57.1 µM. Put shortly:
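Titrated compounds are added to cultured HEK293 cells, which are then held at 37 degrees C for 72 hr; loss of intracellular ATP, measured with CellTiter Glo, indicates toxicity.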

Assay [11] is described as follows: qHTS for Inhibitors of ATXN expression: Validation (AID 588378). Also: % is scaled to controls: 0 for no effect and ±100 for the full control effect; nearly all actives have a fitted effect of over 75% in size. The conditions noted are these: cell-based ATXN2 expression reporter assay, luminescence; series mostly up to 57.1 µM. Put shortly:
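After a 2 h attachment and 24 h compound incubation, HEK293-ATXN2-FFLuc wells are read for fluorescence at 405 nm excitation/525 nm emission as a viability measure, then for Bright-Glo luminescence reflecting ATXN2 expression.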

The target of assay [12] is DNA dC->dU-editing enzyme APOBEC-3G (Homo sapiens) (UniProt Q9HC16). Description: qHTS for inhibitors of Vif-A3G interactions: Validation (AID 588379). Also: 0% is about no effect. As to conditions: Vif-A3G protein interaction assay; series mostly up to 46.1 µM. Put shortly:
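Yellow fluorescence (Ex 488, Em 500-530) of Vif-coexpressing HeLa A3G-eYFP cells, scanned by Acumen cytometer, reports blocked A3G degradation. Cells plated at 700/well overnight at 37 deg C before compound addition, then a further overnight compound incubation at 37 deg C.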

Assay [13] deals with Bile acid receptor (Homo sapiens) (UniProt Q96RI1). Description: qHTS assay for small molecule agonists of farnesoid X receptor signaling (AID 588527; calls by dose curve;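 also: 0% = vehicle basal and 100% = reference agonist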). The conditions noted are these: HEK293T FXR-UAS-bla, beta-lactamase ratio, 16 h; stronger effect = higher value. The method in brief:
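Quantitative HTS used FXR-UAS-bla HEK293T cells with 16 h compound incubation at 37 C. EC50 values came from concentration-response curves normalized to chenodeoxycholic acid.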

Assay [14] has as its target Glucocorticoid receptor (Homo sapiens) (UniProt P04150). Description: qHTS assay for small molecule agonists of glucocorticoid receptor signaling (AID 588532; active = well fitted curve in the direction sought with a large enough effect in the signal ratio, with a control signal flat; the % refers to the signal ratio;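 also: 100% = dexamethasone at 0.1 µM and 0% = DMSO only wells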). As to conditions: HeLa MMTV-bla, beta-lactamase ratio, agonist, 18 h; stronger effect = higher value; percent of dexamethasone control, DMSO zero. The method in brief:
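MMTV-bla HeLa, beta-lactamase reporter; medium with 1% charcoal/dextran-stripped FBS; cpds up to 92 uM, 18 h, 37 C; CCF4 readout 460/530 nm; Hill fit → EC50, efficacy vs 0.1 uM dexamethasone = 100%.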

Assay [15] deals with Estrogen receptor (Homo sapiens) (UniProt P03372). Description: qHTS assay for small molecule agonists of estrogen receptor alpha signaling (AID 588514; calls by dose curve;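 also: 0% = vehicle only and 100% = reference agonist; nearly all actives have a fitted effect of over 70% in size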). As to conditions: ER-alpha-UAS-bla HEK293, beta-lactamase ratio, 18 h; series mostly up to 76.8 µM. Put shortly:
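Efficacy is expressed against 20 nM 17-beta-estradiol (100%) and DMSO basal (0%); EC50 from Hill equation. Assay: beta-lactamase reporter in ER-alpha-UAS-bla HEK 293 cells, 18 h compound incubation, CCF4 detection.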

Where “and” joins values, the source holds several entries; their conditions need not be identical. Equal values may be shown once. Values without a mark were called inactive. Records with an inconclusive call do not appear. Calls of active or inactive are those of the source. Unless noted, calls follow the shape of the dose curve; as a rule, active = well fitted curve in the direction sought with a large enough effect; inconclusive = small, poorly fitted or top-dose-only effect, or another doubt; inactive = no such curve, though single readings can be large; an effect the other way counts as inactive or inconclusive.

Ubiquitin carboxyl-terminal hydrolase 1 (Homo sapiens), sequence (O94782 whole entry, looked up): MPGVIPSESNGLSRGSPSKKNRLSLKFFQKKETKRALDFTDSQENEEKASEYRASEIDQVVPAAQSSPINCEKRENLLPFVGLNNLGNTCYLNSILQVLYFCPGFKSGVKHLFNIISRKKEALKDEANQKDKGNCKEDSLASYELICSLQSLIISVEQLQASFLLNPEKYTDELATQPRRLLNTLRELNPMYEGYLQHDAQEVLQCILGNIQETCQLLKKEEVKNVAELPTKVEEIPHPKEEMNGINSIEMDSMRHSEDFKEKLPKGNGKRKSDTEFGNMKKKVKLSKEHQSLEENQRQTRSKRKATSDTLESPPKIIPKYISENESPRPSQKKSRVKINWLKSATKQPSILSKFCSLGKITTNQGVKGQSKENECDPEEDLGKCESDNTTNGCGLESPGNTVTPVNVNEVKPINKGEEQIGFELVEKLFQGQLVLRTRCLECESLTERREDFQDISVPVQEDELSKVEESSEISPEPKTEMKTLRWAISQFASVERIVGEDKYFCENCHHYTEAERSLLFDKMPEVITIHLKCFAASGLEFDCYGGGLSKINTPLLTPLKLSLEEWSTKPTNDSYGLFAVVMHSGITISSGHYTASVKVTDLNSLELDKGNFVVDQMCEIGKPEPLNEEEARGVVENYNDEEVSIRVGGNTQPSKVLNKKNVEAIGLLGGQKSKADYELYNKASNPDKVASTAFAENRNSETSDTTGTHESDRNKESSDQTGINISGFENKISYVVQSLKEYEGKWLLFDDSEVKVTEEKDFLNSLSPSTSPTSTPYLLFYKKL
Phosphoglycerate kinase, glycosomal (Trypanosoma brucei brucei), sequence (P07378 whole entry, looked up): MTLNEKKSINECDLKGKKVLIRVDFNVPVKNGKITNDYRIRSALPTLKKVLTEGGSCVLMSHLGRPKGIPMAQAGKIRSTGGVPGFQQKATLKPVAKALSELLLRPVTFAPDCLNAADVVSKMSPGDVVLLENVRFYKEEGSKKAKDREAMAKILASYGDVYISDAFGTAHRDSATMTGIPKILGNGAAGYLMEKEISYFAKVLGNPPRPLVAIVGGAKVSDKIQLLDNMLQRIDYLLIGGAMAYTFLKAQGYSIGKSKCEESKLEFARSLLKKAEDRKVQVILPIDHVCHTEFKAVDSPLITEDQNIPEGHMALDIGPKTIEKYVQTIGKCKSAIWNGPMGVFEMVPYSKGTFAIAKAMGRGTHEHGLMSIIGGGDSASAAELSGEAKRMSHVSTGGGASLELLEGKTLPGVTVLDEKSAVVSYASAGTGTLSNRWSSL
Peptidyl-prolyl cis-trans isomerase NIMA-interacting 1 (Homo sapiens), sequence (Q13526 whole entry, looked up): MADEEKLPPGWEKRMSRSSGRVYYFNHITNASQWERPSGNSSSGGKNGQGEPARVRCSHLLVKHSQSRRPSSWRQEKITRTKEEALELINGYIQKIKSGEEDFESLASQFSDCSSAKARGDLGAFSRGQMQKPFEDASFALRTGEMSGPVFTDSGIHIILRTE
Bile acid receptor (Homo sapiens), sequence (Q96RI1 whole entry, looked up): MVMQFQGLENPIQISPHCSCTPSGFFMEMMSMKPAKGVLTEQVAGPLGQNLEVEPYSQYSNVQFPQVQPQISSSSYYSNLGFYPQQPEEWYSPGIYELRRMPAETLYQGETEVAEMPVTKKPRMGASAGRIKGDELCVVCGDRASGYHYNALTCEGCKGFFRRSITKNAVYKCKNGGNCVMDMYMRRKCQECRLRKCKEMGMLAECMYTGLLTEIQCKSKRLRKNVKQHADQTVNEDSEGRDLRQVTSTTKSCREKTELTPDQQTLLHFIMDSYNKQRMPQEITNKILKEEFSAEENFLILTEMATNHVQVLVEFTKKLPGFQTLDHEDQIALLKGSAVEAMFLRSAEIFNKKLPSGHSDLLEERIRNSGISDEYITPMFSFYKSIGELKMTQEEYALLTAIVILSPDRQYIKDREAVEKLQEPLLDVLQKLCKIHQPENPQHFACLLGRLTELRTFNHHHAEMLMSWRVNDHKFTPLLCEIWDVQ
Thyrotropin-releasing hormone receptor (Homo sapiens), sequence (P34981 whole entry, looked up): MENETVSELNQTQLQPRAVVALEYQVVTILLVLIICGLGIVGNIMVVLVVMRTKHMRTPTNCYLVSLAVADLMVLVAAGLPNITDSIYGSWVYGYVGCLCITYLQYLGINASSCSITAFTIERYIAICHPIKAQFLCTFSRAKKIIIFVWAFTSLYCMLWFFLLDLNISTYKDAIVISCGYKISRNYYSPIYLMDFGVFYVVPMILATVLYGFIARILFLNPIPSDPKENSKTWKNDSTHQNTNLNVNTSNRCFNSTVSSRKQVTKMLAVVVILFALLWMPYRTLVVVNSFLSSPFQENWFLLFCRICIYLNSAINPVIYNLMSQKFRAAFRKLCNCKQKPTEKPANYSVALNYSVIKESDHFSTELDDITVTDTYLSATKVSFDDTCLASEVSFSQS
Galactokinase (Homo sapiens), sequence (P51570 whole entry, looked up): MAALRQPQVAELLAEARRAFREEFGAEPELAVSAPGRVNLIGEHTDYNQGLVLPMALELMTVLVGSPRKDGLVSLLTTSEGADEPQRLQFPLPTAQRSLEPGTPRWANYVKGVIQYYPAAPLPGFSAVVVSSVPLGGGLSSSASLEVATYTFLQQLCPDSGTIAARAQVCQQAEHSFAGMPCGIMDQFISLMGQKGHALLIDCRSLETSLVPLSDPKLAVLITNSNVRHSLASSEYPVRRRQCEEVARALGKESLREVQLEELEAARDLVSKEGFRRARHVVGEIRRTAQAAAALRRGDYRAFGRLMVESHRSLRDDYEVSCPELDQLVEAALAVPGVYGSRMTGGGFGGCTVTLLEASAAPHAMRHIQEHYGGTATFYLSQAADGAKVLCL
DNA dC->dU-editing enzyme APOBEC-3G (Homo sapiens), sequence (Q9HC16 whole entry, looked up): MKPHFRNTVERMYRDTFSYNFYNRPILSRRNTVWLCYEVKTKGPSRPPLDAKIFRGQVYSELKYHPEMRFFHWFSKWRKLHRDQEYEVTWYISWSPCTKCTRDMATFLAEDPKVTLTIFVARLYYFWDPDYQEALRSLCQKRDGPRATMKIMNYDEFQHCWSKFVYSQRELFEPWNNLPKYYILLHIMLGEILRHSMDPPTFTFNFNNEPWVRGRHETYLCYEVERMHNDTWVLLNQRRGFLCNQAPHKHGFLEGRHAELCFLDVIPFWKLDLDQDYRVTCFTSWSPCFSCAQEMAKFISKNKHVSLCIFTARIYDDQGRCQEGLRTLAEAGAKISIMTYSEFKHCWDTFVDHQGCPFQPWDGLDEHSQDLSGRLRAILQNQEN
Estrogen receptor (Homo sapiens), sequence (P03372 whole entry, looked up): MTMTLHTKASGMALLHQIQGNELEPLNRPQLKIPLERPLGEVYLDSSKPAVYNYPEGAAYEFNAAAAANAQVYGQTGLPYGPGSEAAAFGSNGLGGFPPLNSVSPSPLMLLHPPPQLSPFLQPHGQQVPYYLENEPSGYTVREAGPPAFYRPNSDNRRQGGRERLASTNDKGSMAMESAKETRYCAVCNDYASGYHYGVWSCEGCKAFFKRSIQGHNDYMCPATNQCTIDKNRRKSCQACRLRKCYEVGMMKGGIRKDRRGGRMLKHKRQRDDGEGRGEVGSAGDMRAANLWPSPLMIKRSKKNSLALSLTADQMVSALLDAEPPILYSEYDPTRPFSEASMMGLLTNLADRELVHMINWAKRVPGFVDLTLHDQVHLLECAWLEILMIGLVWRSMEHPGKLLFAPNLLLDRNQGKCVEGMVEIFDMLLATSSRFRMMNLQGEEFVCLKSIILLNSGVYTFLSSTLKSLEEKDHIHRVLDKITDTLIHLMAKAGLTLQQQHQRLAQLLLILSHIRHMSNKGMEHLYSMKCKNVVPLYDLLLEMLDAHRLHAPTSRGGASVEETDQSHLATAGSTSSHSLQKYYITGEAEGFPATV
Glucocorticoid receptor (Homo sapiens), sequence (P04150 whole entry, looked up): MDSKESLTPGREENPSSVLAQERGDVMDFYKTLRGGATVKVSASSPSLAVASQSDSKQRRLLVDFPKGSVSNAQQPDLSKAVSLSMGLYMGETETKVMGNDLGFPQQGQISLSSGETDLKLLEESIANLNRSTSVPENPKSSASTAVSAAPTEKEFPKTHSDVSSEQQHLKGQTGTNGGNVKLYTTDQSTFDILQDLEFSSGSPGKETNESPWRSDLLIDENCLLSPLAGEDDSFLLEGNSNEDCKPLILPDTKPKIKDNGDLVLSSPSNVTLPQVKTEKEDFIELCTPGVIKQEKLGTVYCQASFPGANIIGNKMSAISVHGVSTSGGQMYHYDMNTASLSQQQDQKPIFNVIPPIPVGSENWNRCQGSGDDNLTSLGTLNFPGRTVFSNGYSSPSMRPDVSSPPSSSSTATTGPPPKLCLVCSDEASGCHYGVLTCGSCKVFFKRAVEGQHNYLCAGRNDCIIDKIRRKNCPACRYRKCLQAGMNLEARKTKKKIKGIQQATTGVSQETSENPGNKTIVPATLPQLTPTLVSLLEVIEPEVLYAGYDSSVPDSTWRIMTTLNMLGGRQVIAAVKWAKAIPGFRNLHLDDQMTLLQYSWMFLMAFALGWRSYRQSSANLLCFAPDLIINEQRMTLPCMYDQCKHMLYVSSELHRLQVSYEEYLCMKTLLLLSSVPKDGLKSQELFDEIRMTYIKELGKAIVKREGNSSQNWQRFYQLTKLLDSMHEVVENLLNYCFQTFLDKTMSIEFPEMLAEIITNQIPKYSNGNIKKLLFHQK

Take `CC(=O)[C@H]1CC[C@H]2[C@@H]3CC[C@H]4C[C@H](O)CC[C@]4(C)[C@H]3C(=O)C[C@]12C`: the activation in assay [1] was 1.5%. For the same compound, the compound was called inactive in assay [2], in assay [3], in [7] and in assay [8]. The Potency entry in [4], in assay [5], in [6], in [9], in [10] and in [11] was “inactive” throughout.
In the case of `C=C(C)[C@H]1Cc2c(ccc3c2O[C@@H]2COc4cc(OC)c(OC)cc4[C@@H]2C3=O)O1`, the activation in assay [1] was 1.25%; in assay [13], -1.33%; in [14] it was -11.8%. Besides, the compound was called inactive in assay [2], in [3], in [7], in assay [8] and in [12]. The Potency in [4] is 920 nM (active). In addition, the Potency result in [5] and in assay [6] was “inactive” each time.
With `NN=C(N)N`, the outcome in assay [2], in assay [3], in assay [7], in [8] and in [12] was inactive. For the same compound, the Potency result in [4], in [5], in [6], in assay [9], in assay [10] and in assay [11] was “inactive” in each case.
As for `C[C@@H]1O[C@@H](O[C@H]2C[C@@H](O)[C@]3(CO)[C@H]4[C@H](O)C[C@]5(C)[C@@H](C6=CC(=O)OC6)CC[C@]5(O)[C@@H]4CC[C@]3(O)C2)[C@H](O)[C@H](O)[C@H]1O`, the compound was called inactive in [2], in [7] and in [8]. Besides, the Potency entry in assay [4], in assay [5], in [6], in assay [9] and in assay [11] was “inactive” in each case.
As to `COc1ccccc1N1CCNCC1`, the activation in [1] was -7.69%. The call in assay [2], in [3], in [7] and in assay [8] was inactive. In addition, the Potency entry in [4], in assay [5], in assay [6], in [9], in assay [10] and in [11] was “inactive” in each case.
Regarding `Cc1ncc(CNC(=O)N(CCCl)N=O)c(N)n1`, in assay [1], the activation was 1.5%. The compound was called inactive in assay [2], in [3], in [7] and in assay [8]. Further, the Potency entry in [4], in assay [5], in assay [6], in [9], in assay [10] and in [11] was “inactive” in each case.
With `CCn1cc(C(=O)O)c(=O)c2ccc(C)nc21`, the activation in [1] was 1.06%; in assay [13], -0.319% and 0.585%. The outcome in assay [3] and in [8] was inactive. Moreover, the Potency entry in assay [4] and in assay [15] was “inactive” throughout.

The values are drawn from PubChem BioAssay (NCATS).
